RORgamma inh: ROR gamma (mouse) transcription inhibition | Potency, µM (highest dose often 53.6 µM), hits mostly inhibitors | P51450 | hit rate 5.4% among 310,000 | Drosophila S2 Gal4-RORgamma UAS-luciferase reporter, 20 h; note: nearly all actives have a fitted effect of over 60% in size
Target sequence (P51450 whole entry, looked up, the tested form may be a part): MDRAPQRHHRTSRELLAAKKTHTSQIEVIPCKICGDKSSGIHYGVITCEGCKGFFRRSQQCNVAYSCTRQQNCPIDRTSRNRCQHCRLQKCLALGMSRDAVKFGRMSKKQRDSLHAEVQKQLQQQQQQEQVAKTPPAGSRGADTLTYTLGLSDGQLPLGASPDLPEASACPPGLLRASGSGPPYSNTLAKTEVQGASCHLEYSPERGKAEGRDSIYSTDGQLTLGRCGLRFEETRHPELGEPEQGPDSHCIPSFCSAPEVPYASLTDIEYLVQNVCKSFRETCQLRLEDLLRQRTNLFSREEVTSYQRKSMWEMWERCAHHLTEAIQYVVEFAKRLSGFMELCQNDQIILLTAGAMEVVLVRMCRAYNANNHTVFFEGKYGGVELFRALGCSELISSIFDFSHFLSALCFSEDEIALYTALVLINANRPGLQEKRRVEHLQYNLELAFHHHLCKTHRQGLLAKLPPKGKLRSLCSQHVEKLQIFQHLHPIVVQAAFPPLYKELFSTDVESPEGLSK
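Using a luciferase readout, inhibitors were identified by reduced reporter activity in Drosophila cells coexpressing a copper-inducible Gal4–ROR gamma fusion and UAS-driven Photinus luciferase, incubated 20 hr after 700 uM copper sulfate.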
Gal4-VP16 FLuc: inhibits Gal4-VP16 luciferase reporter, ROR gamma counter-screen. Drosophila S2 Gal4-VP16 UAS-luciferase, luminescence, 20 h. Potency, µM (series often up to 53.6 µM), actives largely listed as inhibitors. hit rate 3.5% among 310,000;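 note: Gal4-VP16 expression switched on by copper sulfate through the metallothionein promoter; nearly all actives have a fitted effect of over 50% in size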
TDP1 cell noCPT: qHTS for Inhibitors of human tyrosyl-DNA phosphodiesterase 1 (TDP1): qHTS in cells in absence of CPT. DT40 Tdp1-/- hTDP1 cells, no CPT, ATP luminescence, 48 h. Potency, µM (top dose mostly 46.2 µM), actives largely listed as inhibitors. hit rate 15% among 420,000. AID 686978, 2013; note: nearly all actives have a fitted effect of over 55% in size
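A cellular qHTS used chicken DT40 cells lacking endogenous Tdp1 but carrying stably transfected human TDP1. Compounds were applied without camptothecin, and cell growth kinetics were judged by ATP-dependent luminescence after ≥48 hr.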
TDP1 inh: blocks human tyrosyl-DNA phosphodiesterase 1. Q9NUW8. recombinant TDP1, AlphaScreen DNA substrate cleavage. Potency, µM (titrated, usually from 130 µM), actives largely listed as inhibitors. hit rate 0.28% among 350,000. AID 485290; note: nearly all actives have a fitted effect of over 40% in size
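Recombinant E. coli-expressed Tdp1 (1 nM) preincubated with compound 15 min at RT, then 5'-biotin/3'-phosphotyrosine-FITC DNA substrate (15 nM) added for 5 min. AlphaScreen beads (10 ug/ml) added, 10 min RT; tyrosine-FITC cleavage read as signal loss.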
TDP1 cell CPT: DT40-hTDP1 cell growth loss with CPT; chicken DT40 Tdp1-/-;hTDP1 cells + 20 nM CPT, ATP luminescence, 48 h; Potency, µM (series often up to 46.2 µM), usual class: inhibitors; hit rate 12% among 420,000; AID 686979; note: nearly all actives have a fitted effect of over 55% in size
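Cell growth measured by CellTiter-Glo luminescence after a minimum 48 h, 37 C compound exposure with 20 nM CPT in Tdp1-knockout DT40 cells stably expressing hTDP1, seeded 400/well; qHTS titration format.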
Numbers stand for hits; 0 = inactive; ? = inconclusive; - = not tested or not shown; ! = a repeat was not active; [ ] = remark or other dose. Only some compounds are listed: those with a hit (about 19% of all), similar ones and a draw of the others. Calls come from the whole dose curve; as a rule, active = well fitted curve in the direction sought with a large enough effect; inconclusive = small, poorly fitted or top-dose-only effect, or another doubt; inactive = no such curve, though single readings can be large; an effect the other way counts as inactive or inconclusive.

SMILES	RORgamma inh	Gal4-VP16 FLuc	TDP1 cell noCPT	TDP1 inh	TDP1 cell CPT
CCOC(=O)c1sc2nc(CC(=O)OC)nc(NCc3ccco3)c2c1C	0	0	?	0	?
NS(=O)(=O)c1ccc(N=Nc2c(O)ccc3ccccc23)cc1	0	0	?	0	0
CCN1C(=O)[C@H]2[C@@H](c3ccc(C)cc3)N3C(=O)N(c4cccc(C)c4)C(=O)[C@@]3(Cc3ccccc3)[C@H]2C1=O	0	0	0	-	0
Cc1ccc(S(=O)(=O)CCC(=O)Nc2nnc(-c3cccs3)o2)cc1	-	-	16µM	-	?
CCOCCCN(Cc1ccco1)S(=O)(=O)c1cc2c(cc1C)NC(=O)CO2	-	-	?	0	0
O=C(NCc1ccncc1)c1ccc(Oc2ccccc2)cc1	?	?	18.4µM	0	14.6µM
CNC(=S)NCCc1ccccc1	0	0	0	-	0
Cc1ccc(C(=O)COC(=O)c2ccncc2)cc1[N+](=O)[O-]	0	0	?	0	?
COc1cccc2c1OC1(C)CC2NC(=O)N1c1cccc(C(=O)N2CCN(c3ccccn3)CC2)c1 (centres undefined)	0	0	?	0	0
S=C(NCCc1ccc(Cl)cc1)NC1CCCC1	2µM	6.31µM	?	0	?
Cc1nn(-c2ccccc2)c(=S)c2ccccc12	0	0	0	0	0
O=C(c1cccc(S(=O)(=O)N2CCOCC2)c1)N1CCN(Cc2ccc3c(c2)OCO3)CC1	0	0	?	0	?
CCOc1ccccc1NC(=O)COC(=O)c1cn(CC)c2nc(C)ccc2c1=O	-	-	?	0	18µM
COC(=O)c1cccc(NC(=O)Cc2nc(-c3ccccc3)sc2-c2ccc(C)cc2)c1	?	0	18.4µM	0	?
O=C(NCC(c1ccc2c(c1)OCO2)N1CCOCC1)C(=O)Nc1cccc(Cl)c1 (centres undefined)	-	-	12µM	0	?
COc1ccc(CNC(=O)C2Cc3ccccc3CN2C(=O)c2ccco2)cc1 (centres undefined)	0	0	?	0	0
O=C(CNC(=O)c1ccc(Br)o1)NNC(=O)COc1ccccc1Cl	-	-	0	0	0
COc1ccc(Nc2nc(-c3cccc([N+](=O)[O-])c3)nc3ccccc23)cc1	0	?	15µM	0	?
CCCN1C(=S)c2ccccc2C1c1ccccc1 (centres undefined)	10µM	0	0	0	0
Cc1nc(N=Nc2cc(S(=O)(=O)O)ccc2S(=O)(=O)O)c(COP(=O)(O)O)c(C=O)c1O	0	0	0	5.01µM	0
CC(=O)N[C@H](Cc1c[nH]c2ccccc12)C(=O)O	-	-	0	-	0
CS(=O)(=O)N(CCc1ccccc1)CC(=O)NCc1ccc(Cl)cc1	0	0	0	0	0
CN(c1ccccc1)S(=O)(=O)c1ccc(C(=O)Nc2nnc(-c3ccco3)o2)cc1	0.71µM	1.1µM	21µM	0	15µM
COc1ccc(CNC(=O)C[C@H]2C[C@H](C(=O)N3CCOCC3)[C@@]3(C)c4[nH]c5cc(-c6ccco6)ccc5c4CCN3C2=O)cc1OC	-	-	?	0	?
Cn1cc(C(=O)c2ccc(F)cc2)cc1-c1nc2ccccc2n1C	0	0	16µM	0	?
SMILES	RORgamma inh	Gal4-VP16 FLuc	TDP1 cell noCPT	TDP1 inh	TDP1 cell CPT
O=C(CN(CC1CCCO1)C(=O)CNS(=O)(=O)c1ccccc1)NCCc1ccccc1 (centres undefined)	0	0	0	0[0.0935 µM]	0
CCCOc1ccc(OCCNC2CCCC2)cc1	0	0	16µM	0	0
COc1ccccc1NC(=S)NCc1ccccc1	14µM	?	0	-	0
COc1ccc(-n2c(Cc3cccn3C)nnc2SCC(=O)Nc2cccc(OC)c2)cc1	0	0	0	0	0
O=C(N/N=C/c1cccnc1)c1ccccc1OCc1cccc(Br)c1	0	0	?	0	?
CCOc1ccc(/C=C(\C#N)C(=O)NC2CC2)c(OCC)c1	-	-	0	-	0
Cc1ccc2nc(SCC(=O)N/N=C/c3ccc(C(=O)O)cc3)cc(C)c2c1	0[1.91 µM]	?	0	-	0
COC(=O)c1c(C)[nH]c(C(=O)C(C)OC(=O)c2cc(C)oc2C)c1C (centres undefined)	-	-	16.4µM	0	?
NC(=O)CCn1c2ccccc2c2ccccc21	0	0	0	0	0
C=CCC1NS(=O)(=O)OC2CCCC12 (centres undefined)	0	0	0	-	0
O=C(NCc1ccco1)c1ccc(N2CCCCC2)c([N+](=O)[O-])c1	?	0	0	0	0
CC(Oc1ccc(-c2ccccc2)c(F)c1)c1ccn(S(=O)(=O)c2ccc(Cl)cc2)n1 (centres undefined)	0	0	?	0	15µM
O=C(NCCc1ccc(Cl)cc1)c1ccc(CS(=O)(=O)c2ccc(Cl)cc2)o1	-	-	?	0	16µM
C#CCn1cc(C=C2C(=O)c3ccccc3C2=O)c2ccccc21	?	0	21µM	0	23µM
CCCCOc1ccccc1C(=O)NCCCCCC(=O)O	0	0	0	0	0
CCOc1cc(NC(=S)NCC2CCCO2)c(OCC)cc1NC(=O)CC (centres undefined)	0	0	0	0	0
COc1cccc(C(=O)NCC(c2cccs2)N2CCc3ccccc32)c1 (centres undefined)	-	-	?	0	13µM
CCOc1ccc(S(=O)(=O)Nc2nc3ccccc3nc2Cl)cc1	0	0	20.6µM	-	?
CC(=O)N(C)c1ccc(NC(=S)Nc2ccccc2)cc1	0	0	0	0	0
Cc1nc(CS(=O)c2ccccc2)cc(N2CCOCC2)n1 (centres undefined)	0	0	0	0	0
COc1ccc(CC(=O)N2CCC(CCC(=O)Nc3ccccc3)CC2)cc1	0	0	?	0	0
CS(=O)(=O)N(CC(=O)NCCSCc1cccc(Cl)c1)c1ccc2c(c1)OCO2	0	0	?	0	0
Cc1ccc(S(=O)(=O)N2CCN(c3ncnc4scc(-c5ccccc5)c34)CC2)cc1	-	-	23µM	0	?
COc1cccc(Nc2ncc3nc(C)c(=O)n(CCC#N)c3n2)c1	0	0	0.92µM	-	0.23µM
Cc1ccc(C(=O)N(CCN2CCCCC2)CC2CCCN(C3CCCC3)C2)s1 (centres undefined)	-	-	21µM	0	?
SMILES	RORgamma inh	Gal4-VP16 FLuc	TDP1 cell noCPT	TDP1 inh	TDP1 cell CPT
COc1ccc(CNS(=O)(=O)c2ccc3oc(C(=O)O)c(C)c3c2)cc1	0	0	0	0	0
Cc1cc(C)nc(Nc2n[nH]c(COc3ccccc3)n2)n1	0	0	18µM	0	?
COc1ccccc1OCC(=O)Nc1cccc(-c2nnc(-c3ccco3)o2)c1	0	0	20.6µM	0	?
Cc1ccc(SC[C@H](C)CN2CC[C@H](O)CCC2=O)cc1	-	-	0	-	0
CNC(=O)OCc1nc(SSC(C)(C)C)n(C)c1COC(=O)NC	-	-	2.1µM	-	2.1µM
CN1CCN(c2ccc(NC(=O)COc3ccc4ccccc4c3)cc2)CC1	0	?	?	-	?
CCC1CN(C(=O)C2CCN(S(=O)(=O)c3c(C)noc3/C=C/c3ccc(C)cc3)CC2)c2cc(C)ccc2O1 (centres undefined)	-	-	0	0	0
CCN1C(=O)/C(=C2/Sc3ccc(OC)cc3N2C)SC1=Nc1cccc(O)c1	?	?	16µM	0	5.8µM
Cc1cccc(N2C(=O)CCSC23C(=O)N(Cc2ccc(F)cc2)c2ccccc23)c1 (centres undefined)	-	-	6.51µM	0	9.2µM
